# From publication PMC11062922 (Nature Chemical Biology, 2023)
# Like-named read-outs stand apart in the source and are kept apart here.
# Assays:
# Design in all cases: species or system human, MV4-11 + K-562 + COLO205 + SK-N-BE2 + OVCAR-8
# CDK17 = settings: read-out: apparent Kd, compound concentrations: 100 nM and 1000 nM (sheet 'Samples'), n = 1
# STK3 = settings: read-out: apparent Kd, n = 1
# TNIK = settings: read-out: apparent Kd, n = 1
# STK16 = settings: read-out: apparent Kd, compound concentrations: 100 nM and 1000 nM (sheet 'Samples'), n = 1
# EPHA2 = settings: read-out: apparent Kd; compound concentrations: 100 nM and 1000 nM (sheet 'Samples'), CATDS: 2.1099204097422001E-2; n = 1
# ATM = settings: read-out: apparent Kd, n = 1
# RIOK2 = settings: read-out: apparent Kd, n = 1
# ROCK2 = settings: read-out: apparent Kd, n = 1
# PRKX = settings: read-out: apparent Kd, n = 1
# CSNK1A1 = settings: read-out: apparent Kd, compound concentrations: 100 nM and 1000 nM (sheet 'Samples'), n = 1
# MARK2 = settings: read-out: apparent Kd; compound concentrations:100 nM and 1000 nM (sheet 'Samples'); n = 1
# PHKG2 = settings: read-out: apparent Kd; compound concentrations:100 nM and 1000 nM (sheet 'Samples'); n = 1
# CSNK1E = settings: read-out: apparent Kd; compound concentrations:100 nM and 1000 nM (sheet 'Samples'); n = 1
# MAPK8 = settings: read-out: apparent Kd; compound concentrations: 100 nM and 1000 nM (sheet 'Samples'), CATDS: 0.361738634517147; n = 1
# HCK = settings: read-out: apparent Kd; compound concentrations: 100 nM and 1000 nM (sheet 'Samples'), CATDS: 4.52340510871738E-2; n = 1
# SRC = settings: read-out: apparent Kd; compound concentrations: 100 nM and 1000 nM (sheet 'Samples'), CATDS: 5.0295032408805701E-2; n = 1
# BUB1 = settings: read-out: apparent Kd; compound concentrations:100 nM and 1000 nM (sheet 'Samples'); n = 1
# [1] = compound concentrations:100 nM and 1000 nM (sheet 'Samples')
compound,measurement,setting,value
NS(=O)(=O)c1ccc(N/C=C2\C(=O)Nc3ccc4ncsc4c32)cc1 [GW297361X],potency estimated from few doses,CDK17; CATDS: 3.2920302363338198E-2,1410 nM
same,potency estimated from few doses,"STK3; compound concentrations: 100 nM and 1000 nM (sheet 'Samples'), CATDS: 4.8533419751013301E-2",558 nM
same,potency estimated from few doses,"TNIK; compound concentrations: 100 nM and 1000 nM (sheet 'Samples'), CATDS: 3.6664419763171099E-2",1050 nM
COc1cc[nH]c1/C=C1\C(=O)Nc2ccc([N+](=O)[O-])c(N3CC[C@@H](O)C3)c21 [RO0504985-000],potency estimated from few doses,CDK17; CATDS: 2.9599513328136099E-2,2050 nM
same,potency estimated from few doses,STK16; CATDS: 3.4591069451125701E-2,1100 nM
Cl.Cn1c(=O)c(Cc2ccccc2F)cc2cnc(NC3CCOCC3)nc21 [RO3305377-001],potency estimated from few doses,EPHA2,976 nM
CC(C)N1CC(=O)N(C)c2cnc(Nc3cccc(S(=O)(=O)CCN4CCOCC4)c3)nc21 [BI00009348],potency estimated from few doses,"ATM; compound concentrations: 100 nM and 1000 nM (sheet 'Samples'), CATDS: 0.21813144295739101",112 nM
same,potency estimated from few doses,STK16; CATDS: 5.8221493759355002E-2,1180 nM
CNc1nccc(-c2ccc3c(N)n[nH]c3c2)n1 [GSK2206003A],potency estimated from few doses,"RIOK2; compound concentrations: 100 nM and 1000 nM (sheet 'Samples'), CATDS: 5.2095061468969701E-2",1360 nM
CCn1c(-c2nonc2N)nc2cncc(Br)c21 [SB-738004],potency estimated from few doses,ROCK2; [1],84.1 nM
Cl.Cl.NC[C@H](CC1CCCCC1)NC(=O)c1ccc(-c2ccnc3[nH]ccc23)s1.NC[C@H](CC1CCCCC1)NC(=O)c1ccc(-c2ccnc3[nH]ccc23)s1 [GSK1581428A],potency estimated from few doses,PRKX; [1],14.8 nM
same,potency estimated from few doses,ROCK2; [1],22.8 nM
CCC(CC)(CC)n1cnc2c(N)ncnc21 [SKF-97620],potency estimated from few doses,"ATM; compound concentrations: 100 nM and 1000 nM (sheet 'Samples'), CATDS: 0.160358426493935",43.6 nM
same,potency estimated from few doses,CSNK1A1; CATDS: 2.3982037208091899E-2,2040 nM
same,potency estimated from few doses,"ROCK2; compound concentrations: 100 nM and 1000 nM (sheet 'Samples'), CATDS: 2.44983042375609E-2",1890 nM
same,potency estimated from few doses,STK16; CATDS: 2.4791853580208099E-2,1810 nM
Nc1nc(-c2ccc3c(N)n[nH]c3c2)cc(N2CCCC(NC(=O)c3ccccc3)C2)n1 (centres unmarked) [GSK2286775B],potency estimated from few doses,RIOK2; [1],1860 nM
O=C1N=C(N[C@H](CO)c2ccccc2)S/C1=C\c1ccc2ncccc2c1 [RO4554339-000],potency estimated from few doses,"PRKX; compound concentrations: 100 nM and 1000 nM (sheet 'Samples'), CATDS: 0.109723190232525",705 nM
NS(=O)(=O)c1ccc(N/N=C2\C(=O)Nc3ccc4ncccc4c32)cc1 [GW305178X],potency estimated from few doses,CDK17; CATDS: 6.1858788217922803E-2,544 nM
same,potency estimated from few doses,"STK3; compound concentrations: 100 nM and 1000 nM (sheet 'Samples'), CATDS: 4.2852870715448799E-2",1580 nM
Cl.Nc1nc(-c2ccc3c(c2)C(=Cc2cc(Br)c(O)c(Br)c2)C(=O)N3)cs1 [GW407323A],potency estimated from few doses,CDK17; CATDS: 2.78233460707746E-2,2030 nM
same,potency estimated from few doses,"TNIK; compound concentrations: 100 nM and 1000 nM (sheet 'Samples'), CATDS: 0.10928508706444801",58.6 nM
O=C(Nc1n[nH]c2nc(-c3ccccc3O)ccc12)C1CC1 [SB-711880],potency estimated from few doses,MARK2,2380 nM
same,potency estimated from few doses,PHKG2,1550 nM
same,potency estimated from few doses,STK3; [1],483 nM
same,potency estimated from few doses,TNIK; [1],1150 nM
Nc1nccc(-c2ccc3c(N)n[nH]c3c2)n1 [GSK1034945A],potency estimated from few doses,MARK2,1440 nM
same,potency estimated from few doses,PRKX; [1],1040 nM
Cc1cc(NC(=O)c2cccc(NC(=O)/C=C/CN(C)C)c2)ccc1Nc1nccc(-c2cccnc2)n1 [JNK-IN-7],potency estimated from few doses,ATM; [1],273 nM
same,potency estimated from few doses,CSNK1E,2010 nM
same,potency estimated from few doses,MAPK8,10.7 nM
same,potency estimated from few doses,RIOK2; [1],720 nM
COc1ccc(Nc2nccc(NCCNC(=O)Nc3cc(C)ccc3C)n2)cc1 [GSK1379899A],potency estimated from few doses,CSNK1A1; CATDS: 3.9039606822866203E-2,2320 nM
same,potency estimated from few doses,HCK,1500 nM
same,potency estimated from few doses,SRC,1150 nM
Cl.Cl.NCC(NC(=O)c1cc(-c2ccnc3[nH]ccc23)cs1)c1ccccc1.NCC(NC(=O)c1cc(-c2ccnc3[nH]ccc23)cs1)c1ccccc1 (centres unmarked) [GSK1229959A],potency estimated from few doses,CSNK1A1; CATDS: 1.7292199039589701E-2,1760 nM
same,potency estimated from few doses,"PRKX; compound concentrations: 100 nM and 1000 nM (sheet 'Samples'), CATDS: 6.1031439007252199E-2",21.6 nM
same,potency estimated from few doses,"ROCK2; compound concentrations: 100 nM and 1000 nM (sheet 'Samples'), CATDS: 0.12516480015121101",6.2 nM
CCn1c(-c2nonc2N)nc2cncc(C(=O)N3CC[C@H](N)C3)c21.Cl [SB-772077-B],potency estimated from few doses,BUB1,1790 nM
same,potency estimated from few doses,PRKX; [1],177 nM
same,potency estimated from few doses,ROCK2; [1],11.6 nM
COc1cccc(C2=C(c3c(C)n(C)c4ccccc34)C(=O)NC2=O)c1 [RO3300167-000],potency estimated from few doses,"STK3; compound concentrations: 100 nM and 1000 nM (sheet 'Samples'), CATDS: 0.106754068539186",824 nM
COc1cc2ncn(-c3cc(OCc4ccccc4S(C)(=O)=O)c(C#N)s3)c2cc1OC [GSK319347A],potency estimated from few doses,"TNIK; compound concentrations: 100 nM and 1000 nM (sheet 'Samples'), CATDS: 7.3332449024222507E-2",2280 nM
NS(=O)(=O)c1ccc(N/N=C2\C(=O)Nc3ccc(-c4cnco4)cc32)cc1 [GW276655_KCGS],potency estimated from few doses,TNIK; [1],1940 nM
